The text below walks through data of PubChem BioAssay (NCI).

About 83,000 compounds went through this panel and 20% of them were active in at least one assay; those are over-represented in the sample as a whole.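 Values shown are percent growth following 48 h exposure of cells in 96-well plates to a single concentration of compound; below 10 was considered active.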 Values without a mark were called inactive. The source made the active and inactive calls.

The first assay concerns UACC-257 melanoma. The assay can be described thus: NCI-60 one-dose screen, 48 h (100 = growth as untreated, 0 = no growth, -100 = all killed). Particulars: 10 µM.
Take `C=CC(=O)OCCCCCCCC`: the growth was 96.7%. On the same count and under the same terms, the same measure for `CCOC(=O)CNN`: 97%; for `NNc1ccccc1C(=O)O`: 103%; for `CC1(c2ccccc2)NC(=O)NC1=O` (centres undefined): 84.5%.

Consider `C=CC[N+](C)(C)C`, for which the growth was 101%. Consider `O=C1N(C[P+](c2ccccc2)(c2ccccc2)c2ccccc2)CCCN1C[P+](c1ccccc1)(c1ccccc1)c1ccccc1`, for which the growth is 101%. The same measure, in the same setting: the same measure for `Brc1cnc2ccccc2c1`: 103%.

As to `CSC[C@H](NC(=O)COc1cccc2cnccc12)C(=O)NC(Cc1ccccc1)C(O)C(=O)N1CSC[C@H]1C(=O)NC(C)(C)C` (some centres undefined), the growth was 106%.

On to `OC(c1ccccn1)C(O)c1ccccn1` (centres undefined), for which the growth is 102%. Turning to `CCNCCCCNCCCCNCCCCNCCCCNCC`, the growth was 30.7%. The same measure, in the same setting: with `NC(=S)CN1CCOCC1` the figure was 117%; with `COC(=O)c1ccc(NC(=O)CCl)cc1`, 60.4%; with `Cc1cc(C)cc(NCCC#N)c1`, 124%. On the same count and under the same terms, the same measure for `O=C(O)/C=C/c1ccc2c(c1)CCC2`: 97.8%.

As for `CC(=O)N(C)c1ccc([N+](=O)[O-])cc1`, the growth is 110%. Take `CCOC(=O)C1=C(C)NC(=O)NC1c1cccs1` (centres undefined): the growth is 102%. The same measure, in the same setting: the same measure for `COc1cc(C2c3cc4c(cc3C3OC(=O)C2C3CO)OCO4)cc(OC)c1OC` (centres undefined): 57%. In the case of `O=C(CCl)N1CCN(C/C=C/c2ccccc2)CC1`, the growth is 85.8%.

For `O=C(CS)Nc1ccc2ccccc2c1`, the growth was 133%. As to `COc1cc(-c2ccc(NC(=O)NC3CC3)c(OC)c2)ccc1NC(=O)NC1CC1`, the growth is 26.5%. Regarding `CC(=O)OCC(=O)[C@@]1(O)CC[C@H]2[C@@H]3CC[C@@H]4C[C@H](O)CC[C@]4(C)[C@H]3C(=O)C[C@@]21C`, the growth is 101%. Regarding `NC(=O)NC(=O)c1ccc(Cl)cc1`, the growth is 107%. Turning to `Oc1ccc(Cc2ccccc2)c2cccnc12`, the growth is 1.27% (active). Still for that read-out and setting: with `C/C(=C\c1cc(Cl)ccc1OCC(=O)O)[N+](=O)[O-]` the figure was 102%; with `O=[N+]([O-])c1ccc(Cl)c(S(=O)(=O)O)c1`, 96.6%.

A further assay deals with M14 melanoma. The description is as above. The conditions noted are these: 10 µM.
In the case of `C=CC(=O)OCCCCCCCC`, the growth is 104%. Take `CCOC(=O)CNN`: the growth is 107%. Consider `NNc1ccccc1C(=O)O`, for which the growth is 110%. For the compound `CCOC(=O)C1=C(Nc2ccc(Br)cc2)C(=O)N(CC)C1`, the growth is 110%. Same read-out and setting: the same measure for `Cc1cc(C(O)(c2ccc(Nc3ccccc3)cc2)c2ccc(Nc3ccc(S(=O)(=O)O)cc3)cc2)ccc1N` (centres undefined): -42.6% (active); for `CC1(c2ccccc2)NC(=O)NC1=O` (centres undefined): 121%. The same measure, in the same setting: with `C=CC[N+](C)(C)C` the figure was 107%; with `O=C1N(C[P+](c2ccccc2)(c2ccccc2)c2ccccc2)CCCN1C[P+](c1ccccc1)(c1ccccc1)c1ccccc1`, 98.2%; with `Brc1cnc2ccccc2c1`, 97.7%. Still for that read-out and setting: the same measure for `Nc1ccc(N)c([N+](=O)[O-])c1`: 112%; for `CSC[C@H](NC(=O)COc1cccc2cnccc12)C(=O)NC(Cc1ccccc1)C(O)C(=O)N1CSC[C@H]1C(=O)NC(C)(C)C` (some centres undefined): 99.3%. `OC(c1ccccn1)C(O)c1ccccn1` (centres undefined): the growth is 103%. For the compound `CCNCCCCNCCCCNCCCCNCCCCNCC`, the growth is 66.9%. Still for that read-out and setting: the same measure for `NC(=S)CN1CCOCC1`: 120%; for `CC(C)=CC(=O)OC(=O)C=C(C)C`: 107%.

As to `COc1ccc(C(O)c2ccccc2)cc1` (centres undefined), the growth is 103%. With `N#CC(=Nc1cccc(F)c1)C1=C(O)c2ccccc2C1=O`, the growth is 98.2%.

Consider `COC(=O)c1ccc(NC(=O)CCl)cc1`, for which the growth was 90.4%. Still for that read-out and setting: the same measure for `O=C(O)CCC(NC(=O)OCc1ccccc1)C(=O)O` (centres undefined): 103%; for `Cc1cc(C)cc(NCCC#N)c1`: 117%. As to `O=C(O)/C=C/c1ccc2c(c1)CCC2`, the growth was 106%. Same read-out and setting: the same measure for `O=C1OC(=O)C2C1C1(Cl)C(Cl)=C(Cl)C2(Cl)C2C(=O)OC(=O)C21` (centres undefined): 101%; for `CC(=O)N(C)c1ccc([N+](=O)[O-])cc1`: 108%; for `COc1ccc(/C(C#N)=C2C=C/C(=N/O)c3ccccc3\2)cc1`: 7.1% (active). The same measure, in the same setting: with `CCOC(=O)C1=C(C)NC(=O)NC1c1cccs1` (centres undefined) the figure was 111%.

For the compound `COc1cc(C2c3cc4c(cc3C3OC(=O)C2C3CO)OCO4)cc(OC)c1OC` (centres undefined), the growth is 12.1%. On the same count and under the same terms, with `O=C(CCl)N1CCN(C/C=C/c2ccccc2)CC1` the figure was 90.1%; with `CC(C)(C)n1nc(C2CC2)c(Br)c1NC(=O)c1ccccc1F`, 102%.

For `CCOC(=O)C/C(C)=N\O`, the growth is 101%. Consider `O=C(CS)Nc1ccc2ccccc2c1`, for which the growth is 111%. Still for that read-out and setting: the same measure for `C=CCCCCCCCCCOC(C)=O`: 104%; for `COc1cc(-c2ccc(NC(=O)NC3CC3)c(OC)c2)ccc1NC(=O)NC1CC1`: 75.7%; for `CC(=O)OCC(=O)[C@@]1(O)CC[C@H]2[C@@H]3CC[C@@H]4C[C@H](O)CC[C@]4(C)[C@H]3C(=O)C[C@@]21C`: 110%.

Regarding `NC(=O)NC(=O)c1ccc(Cl)cc1`, the growth was 96.1%. Still for that read-out and setting: with `NC(=O)c1ccc(N=C(N)N=C(N)N)cc1` the figure was 110%; with `Oc1ccc(Cc2ccccc2)c2cccnc12`, -29.8% (active); with `C/C(=C\c1cc(Cl)ccc1OCC(=O)O)[N+](=O)[O-]`, 103%. Turning to `O=[N+]([O-])c1ccc(Cl)c(S(=O)(=O)O)c1`, the growth was 107%. On the same count and under the same terms, with `CC(CN1CCCCC1)NC(=O)c1scnc1-c1ccccc1` (centres undefined) the figure was 101%.
